In all, about 290,000 compounds went through this assay and about 11,000 (3.8%) were called active. This is one part of a sample in which actives are shown more often than they occur. Unmarked numbers belong to inactive results.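 How the source made its calls: active means mean replicate inhibition above about 79%, with every replicate also reaching it (limit read from the data); inconclusive means only one of the two criteria met; inactive means mean below limit and not every replicate reaching it.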

FAD-linked sulfhydryl oxidase ALR (Homo sapiens), sequence (P55789 whole entry, looked up): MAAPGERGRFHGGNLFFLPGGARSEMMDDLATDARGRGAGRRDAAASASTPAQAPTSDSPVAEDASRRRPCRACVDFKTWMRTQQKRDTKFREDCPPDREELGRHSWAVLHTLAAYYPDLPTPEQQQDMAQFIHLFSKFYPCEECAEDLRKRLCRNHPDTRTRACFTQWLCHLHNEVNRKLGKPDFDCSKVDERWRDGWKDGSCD

The test has as its target FAD-linked sulfhydryl oxidase ALR (Homo sapiens) (UniProt P55789). In words: ALR-catalysed DTT oxidation blockers – biochemical, H2O2 detection, HRP-luminol luminescence, single point, primary screen (AID 485317). Particulars: purified ALR, stronger effect = higher value, concentration not given here.
Take `COc1ccc2cc(C3=CC(=O)C[C@H](c4ccc5c(c4)OCO5)C3)ccc2c1`: the inhibition is 0.243%. The figure for `CC(OC(=O)c1ccccc1NCCO)C(=O)Nc1ccnn1C(C)C` (configuration not stated) is -3.31%; for `Cc1cc(-c2n[nH]c(=S)n2-c2ccc(C)c(C)c2)no1` it is 96% (active); for `COC(=O)C1=C(C)N(Cc2ccccc2)C(=NCCCOC(C)C)N[C@H]1c1ccccc1` it is -6.98%. `Cc1ccc2nc(SCC(=O)N3CC(C)OC(C)C3)nc(=O)n2c1` (configuration not stated): the inhibition is -0.878%. With `COc1ccccc1OCC(=O)OCc1cc(-c2ccco2)on1` the figure was -3.11%; with `COc1cc(OC)cc(-c2sc3ccc(OC)cc3c2-c2ccc3cc[nH]c3c2)c1`, 0.621%; with `Cc1[nH]n(-c2cccc(Cl)c2)c(=O)c1-c1ccc(Cl)cc1`, 32.9%.

For `Cc1occc1C(=O)N/N=C/c1ccc(-c2cccc([N+](=O)[O-])c2)o1`, the inhibition is -4.94%. The figure for `O=C(N/N=C\c1ccc(Br)cc1)c1ccc(Cn2cccn2)o1` is 0.182%; for `Cc1cccc(C(=O)NCCCN(C)CCCNC(=O)c2cccc(C)c2)c1` it is -2.47%. `C[C@@H]1CN([C@@H](C)CO)C(=O)c2cccc(NS(=O)(=O)c3ccc(F)cc3)c2O[C@H]1CN(C)C(=O)NC1CCCCC1`: the inhibition is -2.04%. Turning to `O=C(COc1ccc(Cl)cc1)Nc1ccc2c(c1)OCO2`, the inhibition was -11.8%. Consider `Cc1[nH]c2ccccc2c1SCC(=O)Nc1nccs1`, for which the inhibition is 97.1% (active). The figure for `Fc1ccc(NC(=S)N2CCc3[nH]c4ccccc4c3C2)cc1` is 3.4%; for `O=C(CCC(=O)c1cccs1)Nc1nc2ccccc2s1` it is -15.5%; for `CCOc1ccc(NC(=O)CN(C)C(=O)c2c(C)noc2C)cc1OCC` it is -5.01%.

In the case of `CSc1nnc(-c2ccncc2)n1CCCN1CCCC1=O`, the inhibition is 98.1% (active). The figure for `O=C(NC(CC(=O)N1CCN(c2ccccc2)CC1)c1ccccc1)c1ccccc1Cl` (configuration not stated) is 22.4%; for `COc1ccc(CNCCCO)cc1OC` it is 1.87%. The figure for `CCn1c(NC(=O)c2ccccc2)c(-c2cccs2)c(=O)c2ccccc21` is -3.02%; for `COc1cccc(NC(=O)CN2CCN(CC(=O)Nc3ccccc3Cl)CC2)c1` it is -2.36%; for `COc1ccc(OCC(=O)N2CCOCC2)cc1` it is -7.03%.

For the compound `Cc1cc(OC(C)C(=O)Nc2ccc(S(=O)(=O)Nc3onc(C)c3C)cc2)cc(C)c1Cl` (configuration not stated), the inhibition was 97.6% (active). As to `Cc1ccc2c(CSc3nncs3)cc(=O)oc2c1`, the inhibition is -0.57%. With `CCOc1ccc2oc(C(=O)N(CC)CC(=O)Nc3ccc(NC(C)=O)cc3)c(C)c2c1` the figure was -6.04%. The figure for `Cc1cc(C)cc(C(=O)NC2C(=O)N3C(C(=O)O)=C(CSc4nnc(C)s4)CSC23)c1` (configuration not stated) is 98% (active); for `Cc1ccc(Cc2nnc(SCC(=O)Nc3ccccc3C)[nH]c2=O)cc1` it is -2.8%; for `Cc1ccc(C)c(-c2nnc(NC(=O)CS(=O)(=O)c3ccccc3)o2)c1` it is 1.8%. The figure for `COc1cccc(C(=O)OCC(=O)c2[nH]c(C)c(C(C)=O)c2C)c1` is -3.4%; for `Cc1ccc(C2CC(=O)NC(SCC(=O)OCc3ccccc3)=C2C#N)o1` (configuration not stated) it is 98.4% (active). Regarding `CC(=O)N1CCOc2ccc(S(=O)(=O)N3CCN(c4cccc(C(F)(F)F)c4)CC3)cc21`, the inhibition was -1.95%. On to `CN(C)C(=O)COC(=O)c1cccc(S(=O)(=O)N2CC3(C)CC2CC(C)(C)C3)c1` (configuration not stated), for which the inhibition was -0.802%. The figure for `O=C(CN1C(=O)C2C3CCC(C3)C2C1=O)Oc1ccc2ccccc2c1` (configuration not stated) is -1.46%; for `C[C@@H]1CN([C@@H](C)CO)C(=O)c2cc(NC(=O)C3CC3)ccc2O[C@H]1CN(C)C` it is 1.71%.

As to `CCOC(=O)C1CCN(C(=O)CN2C(=O)NC(C)(c3ccc4cc(OC)ccc4c3)C2=O)CC1` (configuration not stated), the inhibition was -7.42%. The figure for `COC(=O)CN1C(=S)N(c2ccccc2)C(=O)C1CC(=O)Nc1ccc(Cl)cc1` (configuration not stated) is 1.89%; for `CC(C)(C)NS(=O)(=O)NC(=O)C1=C(N2CCCC2)COC1=O` it is 2.74%. The figure for `Cc1cc(=O)[nH]c(N/N=C/c2ccc3c(c2)OCCO3)n1` is 17.8%; for `CCOc1cc(N2CCOCC2)c(OCC)cc1NC(=O)COc1cccc(Cl)c1` it is -15.1%. For the compound `Cc1cc(C)c(/C=C2\C(=O)Nc3ccccc32)[nH]1`, the inhibition is 98.9% (active). With `CCc1ccc2c(c1)C1(NN=C(c3ccccc3)S1)C(=O)N2` (configuration not stated) the figure was 33.8%. The figure for `Cc1cc(N/N=C\c2ccc(Br)cc2)nc(-n2nc(C)cc2C)n1` is -2.32%; for `COc1cc(CC(=O)Nc2nc(-c3ccc(F)c(F)c3)cs2)cc(OC)c1OC` it is 0.225%.

For the compound `Cc1ccc(COC(=O)CN2C(=O)NC3(CCCC3)C2=O)cc1`, the inhibition was -0.909%.

Turning to `CCN(CC(=O)Nc1c(F)cccc1F)C(=O)c1ccc(-c2ccccc2)cc1`, the inhibition was -12%.

For `COc1cc2ccccc2cc1C(=O)Nc1nc(C)c(C(C)=O)s1`, the inhibition was -3.67%. With `NC(=O)c1ccsc1NC(=O)COC(=O)COc1ccc(C=O)cc1` the figure was 0.523%; with `S=C(NCCc1ccccc1)N1CCCCC1`, -4.5%; with `COc1ccc(F)cc1S(=O)(=O)NCC(c1ccc2c(c1)OCO2)N1CCN(C)CC1` (configuration not stated), -4.58%.

As to `COc1ccc(C2=NOC(Cn3nc(C(=O)NCc4ccc5c(c4)OCO5)cc3-c3ccccc3)C2)cc1` (configuration not stated), the inhibition is -0.145%. For `CCOC(=O)c1sc2nc(CSCC(=O)OCc3ccc(C(=O)OC)o3)[nH]c(=O)c2c1C`, the inhibition is 91.5% (active). With `CCc1nnc(NC(=O)CSc2nc3c(c(=O)n2-c2ccccc2OC)SCC3)s1` the figure was 1.36%; with `O=C(COc1cccnc1[N+](=O)[O-])Nc1ccc(Cl)cc1F`, -1.28%; with `CCOC(=O)c1c(-c2ccccc2)oc2cc(Br)c(O)cc12`, 13.2%.

For the compound `O=C(C1CC1)N1CCN=C1SCc1ccc(Cl)cc1`, the inhibition was 98.3% (active). The figure for `CC(=O)CCC(=O)c1ccc2ccccc2c1` is -2.18%; for `COC(=O)/C=C\C(=O)Nc1cccc([N+](=O)[O-])c1` it is 97.8% (active). The figure for `COCCNC(=O)c1ccc(-n2c(SCc3cccnc3)nc3ccccc3c2=O)cc1` is -2.07%; for `CCOC(=O)c1c(NC(=O)CCC(=O)NCc2ccco2)sc2c1CCCC2` it is 3.61%; for `COc1ccc(CNC(=O)CSc2n[nH]c(N)n2)cc1OC` it is 4.3%. Take `CCOC(=O)CSC1=N/C(=C/c2ccc(-n3cncn3)cc2)C(=O)N1C(C)=O`: the inhibition was 97.6% (active). Consider `COC(=O)/C=C/C(=O)NCc1ccco1`, for which the inhibition is 79.8% (active). With `Cc1c(NC(=O)CSc2nnc(-c3cccnc3)n2N)c(=O)n(-c2ccccc2)n1C` the figure was 1.09%; with `CCOc1ccc(NC(=O)CN(C)C(=O)Cc2sc(C)nc2-c2ccc(F)cc2)cc1OCC`, -2.09%. In the case of `COc1cc(C=NNC(=O)c2cccnc2)ccc1OC(=O)c1ccccc1F`, the inhibition is 20.1%. Take `CC(C)n1c(COc2ccccc2)nc2ccccc21`: the inhibition was 14.1%.

In the case of `Cn1cnnc1SCC(=O)Nc1ccc(N2CCOCC2)cc1`, the inhibition is 95.8% (active).

As for `Cc1cs/c(=N\N=C\c2ccc(O)cc2)n1Cc1ccco1`, the inhibition was 98.6% (active). The figure for `COC(=O)C1=C(C)NC(=O)CC1c1ccccc1OC` (configuration not stated) is -0.32%; for `Cc1cccc(C)c1Nc1nnc(SCC(=O)NCCCN2CCCC2=O)s1` it is 3.02%; for `O=S(=O)(c1ccc(F)cc1)N1CCN=C1SCc1cccc(F)c1` it is -6.25%. For the compound `O=C(Nc1ccn(Cc2ccccc2F)n1)c1ccc(COc2ccc(Cl)cc2Cl)o1`, the inhibition was -9.12%. Take `CCC(C)NC(=O)c1ccc(NC(=O)CC2SC(N3CCCCC3)=NC2=O)cc1` (configuration not stated): the inhibition was -5.35%. Regarding `Cc1ccc(S(=O)(=O)N/N=C\c2cc3c(cc2[N+](=O)[O-])OCO3)cc1`, the inhibition is -3.17%. The figure for `C=CCNC(=S)NNc1ncnc2sc3c(c12)CC(C)(C)OC3` is 98.8% (active). Take `Cc1ccc(Nc2nc(-c3ccc(O)cc3O)cs2)nc1`: the inhibition was 98.8% (active). The figure for `CN(CC(=O)Nc1ccc(Cl)cc1)CC(=O)Nc1cccc2ccccc12` is 2.05%; for `COc1ccccc1OCCNC(=O)C(CCSC)NC(=O)COc1ccccc1` (configuration not stated) it is 0.393%. Regarding `Cc1ccc(S(=O)(=O)N(C)c2ccc(OCC(=O)OCc3ccc(C#N)cc3)cc2)cc1`, the inhibition was 2.46%.

Turning to `Cn1c(Cc2cccc3ccccc23)nnc1SCC(=O)N1CCN(c2cccc(Cl)c2)CC1`, the inhibition is -3.36%. Take `Cc1csc(=Nc2ccccc2)n1CCO`: the inhibition was 98.7% (active). The figure for `CC(C)NC(=O)c1ccc(Sc2ccccc2)c([N+](=O)[O-])c1` is 5.17%; for `O=S(=O)(c1ccc(Cl)cc1)c1nc(-c2ccco2)oc1N1CCCCC1` it is 5.77%. With `COC(=O)c1ccc(C)c(NC(=O)Cn2c(C)csc2=O)c1` the figure was -1.89%. `C=CCC(Nc1ccccc1)c1cccc(OC)c1OC` (configuration not stated): the inhibition is 98.9% (active). The figure for `C=CCC[C@H](Cc1ccc(F)cc1)C(=O)OC[C@@H](NC(=O)[C@@H](CC=C)CC(=O)N[C@H](CO)Cc1ccccc1)C(C)(C)C` is 2.91%. The figure for `Cc1cc(C)c(-c2c(O)c3ccccc3n(C)c2=O)c(C)c1` is -13.7%; for `CCN(CC(=O)Nc1ccc(NC(C)=O)cc1)C(=O)CSC(=S)N1CCCC1` it is -0.0599%; for `CCC(C)N1C(=S)SC(C)(C)C1N(O)C(=O)NC1CCCCC1` (configuration not stated) it is -8.63%. With `C=CCC[C@H](Cc1ccc(F)cc1)C(=O)OC[C@H](C)NC(=O)[C@H](CC=C)CC(=O)N(CCO)Cc1ccccc1` the figure was 2.24%. Regarding `O=C(C1CCC1)N1CCN(S(=O)(=O)c2ccc([N+](=O)[O-])cc2)CC1`, the inhibition was -24.2%.

The record behind these values is PubChem BioAssay AID485317 (Broad Institute, 2010).
